# Measurements taken from PMC11062922 (Nature Chemical Biology, 2023).
# Read-outs that look alike come from different tables or passages of the source.
# Assays:
# Parameters in all cases: species or system human, MV4-11 + K-562 + COLO205 + SK-N-BE2 + OVCAR-8
# AKT1 = settings: read-out: apparent Kd, compound concentrations: 100 nM and 1000 nM (sheet 'Samples'), n = 1
# ADRBK1 = settings: read-out: apparent Kd; compound concentrations: 100 nM and 1000 nM (sheet 'Samples'), CATDS: 0.26872629517394703; n = 1
# GSK3A = settings: read-out: apparent Kd, compound concentrations: 100 nM and 1000 nM (sheet 'Samples'), n = 1
# MYLK3 = settings: read-out: apparent Kd, compound concentrations: 100 nM and 1000 nM (sheet 'Samples'), n = 1
# CDC42 = settings: read-out: apparent Kd; compound concentrations: 100 nM and 1000 nM (sheet 'Samples'), CATDS: 5.0343094610780299E-2; n = 1
# DYNC1LI1 = settings: read-out: apparent Kd; compound concentrations: 100 nM and 1000 nM (sheet 'Samples'), CATDS: 4.8109196484876701E-2; n = 1
# ERBB3 = settings: read-out: apparent Kd; compound concentrations: 100 nM and 1000 nM (sheet 'Samples'), CATDS: 4.7313636214179999E-2; n = 1
# GARS = settings: read-out: apparent Kd; compound concentrations: 100 nM and 1000 nM (sheet 'Samples'), CATDS: 4.5585082575177599E-2; n = 1
# GSK3B = settings: read-out: apparent Kd; compound concentrations: 100 nM and 1000 nM (sheet 'Samples'), CATDS: 0.10546569208605799; n = 1
# HSP90B1 = settings: read-out: apparent Kd; compound concentrations: 100 nM and 1000 nM (sheet 'Samples'), CATDS: 4.7547071429497198E-2; n = 1
# MAP2K1 = settings: read-out: apparent Kd; compound concentrations: 100 nM and 1000 nM (sheet 'Samples'), CATDS: 4.25622085031407E-2; n = 1
# MAP2K2 = settings: read-out: apparent Kd; compound concentrations: 100 nM and 1000 nM (sheet 'Samples'), CATDS: 4.6529537247477E-2; n = 1
# MDN1 = settings: read-out: apparent Kd; compound concentrations: 100 nM and 1000 nM (sheet 'Samples'), CATDS: 4.19866133995229E-2; n = 1
# NNT = settings: read-out: apparent Kd; compound concentrations: 100 nM and 1000 nM (sheet 'Samples'), CATDS: 4.95392498935424E-2; n = 1
# NQO1 = settings: read-out: apparent Kd; compound concentrations: 100 nM and 1000 nM (sheet 'Samples'), CATDS: 4.7041069195994198E-2; n = 1
# OPA1 = settings: read-out: apparent Kd; compound concentrations: 100 nM and 1000 nM (sheet 'Samples'), CATDS: 4.33362445952395E-2; n = 1
# PGK1 = settings: read-out: apparent Kd; compound concentrations: 100 nM and 1000 nM (sheet 'Samples'), CATDS: 0.623413247361988; n = 1
# PRKCA = settings: read-out: apparent Kd; compound concentrations: 100 nM and 1000 nM (sheet 'Samples'), CATDS: 4.05038047397221E-2; n = 1
# PRKCD = settings: read-out: apparent Kd; compound concentrations: 100 nM and 1000 nM (sheet 'Samples'), CATDS: 3.9953874898385103E-2; n = 1
# TNIK = settings: read-out: apparent Kd; compound concentrations: 100 nM and 1000 nM (sheet 'Samples'), CATDS: 4.3236885400500899E-2; n = 1
# VDAC3 = settings: read-out: apparent Kd; compound concentrations: 100 nM and 1000 nM (sheet 'Samples'), CATDS: 4.2633905781269299E-2; n = 1
structure (smiles),measurement,setting,value
Cn1cc(C2=C(c3cn(-c4ccccc4)c4ccccc34)C(=O)NC2=O)c2ccccc21 [RO0318564-000],potency estimated from few doses,AKT1; CATDS: 1,2080 nM
COc1ccc(C2=C(c3cn(C)c4ccccc34)C(=O)NC2=O)cc1 [RO0317257-000],potency estimated from few doses,ADRBK1,1840 nM
same,potency estimated from few doses,GSK3A; CATDS: 0.49410987745455298,529 nM
same,potency estimated from few doses,MYLK3; CATDS: 0.30722908276371202,1310 nM
Cn1cc(C2=C(c3cn(C)c4c(N)cccc34)C(=O)NC2=O)c2ccccc21 [RO0317482-000],potency estimated from few doses,AKT1; CATDS: 4.4101078523111903E-2,1790 nM
same,potency estimated from few doses,CDC42,1310 nM
same,potency estimated from few doses,DYNC1LI1,1450 nM
same,potency estimated from few doses,ERBB3,1510 nM
same,potency estimated from few doses,GARS,1650 nM
same,potency estimated from few doses,GSK3A; CATDS: 8.5551067641828404E-2,484 nM
same,potency estimated from few doses,GSK3B,343 nM
same,potency estimated from few doses,HSP90B1,1490 nM
same,potency estimated from few doses,MAP2K1,1960 nM
same,potency estimated from few doses,MAP2K2,1570 nM
same,potency estimated from few doses,MDN1,2030 nM
same,potency estimated from few doses,MYLK3; CATDS: 4.95763825338097E-2,1360 nM
same,potency estimated from few doses,NNT,1360 nM
same,potency estimated from few doses,NQO1,1530 nM
same,potency estimated from few doses,OPA1,1870 nM
same,potency estimated from few doses,PGK1,20.4 nM
same,potency estimated from few doses,PRKCA,2240 nM
same,potency estimated from few doses,PRKCD,2330 nM
same,potency estimated from few doses,TNIK,1880 nM
same,potency estimated from few doses,VDAC3,1950 nM
